Reference: PubChem BioAssay AID1159580 (chemical genetic matrix, 2015)
Values joined by “and” are separate entries in the source; they are usually repeats but may differ in a detail not shown here. Equal entries are not always repeated. Hit rate of the full screen: of about 5,500 compounds, about 2,000 (36%) were called active. Another 18% or so got no clear call; they are omitted. No stated cut-off is given here; in the data, active means normalized growth mostly below about 0.91 (no sharp cut-off); inconclusive means no clear call, values can overlap the other calls; inactive means mostly above about 0.92. This is one part of the list.

Test: chemical genetic growth profiling, strain panel (AID 1159580);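 further: tested at 20 µM; growth read once vehicle control cultures reached saturation at 30 °C; 1 = growth at the plate median or of vehicle wells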
Settings: growth OD

Measured: normalized growth

O=c1c(O)c(-c2ccc(O)c(O)c2)oc2cc(O)cc(O)c12
active: S. cerevisiae deletion strains, locus YKL160W, strain elf1, stronger effect = lower value 0.87 | S. cerevisiae deletion strains, locus YLR027C, strain aat2, stronger effect = lower value 0.893 | S. cerevisiae deletion strains, locus YLR221C, strain rsa3, stronger effect = lower value 0.906 | S. cerevisiae deletion strains, locus YLR258W, strain gsy2, stronger effect = lower value 0.878 | S. cerevisiae deletion strains, locus YLR262C, strain YPT6 (second series), stronger effect = lower value 0.779 | S. cerevisiae deletion strains, locus YLR320W, strain mms22, stronger effect = lower value 0.869 | S. cerevisiae deletion strains, locus YLR342W, strain FKS1 (second series), stronger effect = lower value 0.719 | S. cerevisiae deletion strains, locus YLR342W, strain FKS1, stronger effect = lower value 0.8 | S. cerevisiae deletion strains, locus YLR357W, strain rsc2, stronger effect = lower value 0.713 | S. cerevisiae deletion strains, locus YLR370C, strain arc18, stronger effect = lower value 0.859 | S. cerevisiae deletion strains, locus YLR418C, strain cdc73, stronger effect = lower value 0.775 | S. cerevisiae deletion strains, locus YMR058W, strain fet3, stronger effect = lower value 0.882 | S. cerevisiae deletion strains, locus YNL071W, strain lat1, stronger effect = lower value 0.848 | S. cerevisiae deletion strains, locus YNL209W, strain ssb2, stronger effect = lower value 0.636 | S. cerevisiae deletion strains, locus YNL233W, strain BNI4, stronger effect = lower value 0.859 | S. cerevisiae deletion strains, locus YOR070C, strain gyp1, stronger effect = lower value 0.885 | S. cerevisiae deletion strains, locus YOR083W, strain WHI5, stronger effect = lower value 0.808 | S. cerevisiae deletion strains, locus YOR106W, strain vam3, stronger effect = lower value 0.653 | S. cerevisiae deletion strains, locus YOR270C, strain vph1, stronger effect = lower value 0.749 | S. cerevisiae deletion strains, locus YPL051W, strain arl3, stronger effect = lower value 0.814 | S. cerevisiae deletion strains, locus YPL106C, strain sse1, stronger effect = lower value 0.783
inactive: S. cerevisiae deletion strains, locus YKL009W, strain mrt4, stronger effect = lower value 1.01 | S. cerevisiae deletion strains, locus YKL068W, stronger effect = lower value 1.03 | S. cerevisiae deletion strains, locus YKL085W, strain MDH1 (second series), stronger effect = lower value 1.06 | S. cerevisiae deletion strains, locus YKL085W, strain MDH1, stronger effect = lower value 1.06 | S. cerevisiae deletion strains, locus YKL190W, strain CNB1, stronger effect = lower value 0.97 | S. cerevisiae deletion strains, locus YKR001C, strain vps1, stronger effect = lower value 0.94 | S. cerevisiae deletion strains, locus YKR026C, strain gcn3, stronger effect = lower value 1 | S. cerevisiae deletion strains, locus YKR091W, strain srl3, stronger effect = lower value 0.979 | S. cerevisiae deletion strains, locus YLL001W, strain dnm1, stronger effect = lower value 0.941 | S. cerevisiae deletion strains, locus YLL026W, stronger effect = lower value 0.982 | S. cerevisiae deletion strains, locus YLL041C, strain sdh2, stronger effect = lower value 0.979 | S. cerevisiae deletion strains, locus YLR039C, strain RIC1, stronger effect = lower value 0.872 | S. cerevisiae deletion strains, locus YLR058C, strain SHM2, stronger effect = lower value 0.937 | S. cerevisiae deletion strains, locus YLR102C, strain apc9, stronger effect = lower value 1.04 | S. cerevisiae deletion strains, locus YLR113W, strain HOG1, stronger effect = lower value 0.98 | S. cerevisiae deletion strains, locus YLR262C, strain YPT6, stronger effect = lower value 0.982 | S. cerevisiae deletion strains, locus YLR268W, strain sec22, stronger effect = lower value 0.924 | S. cerevisiae deletion strains, locus YLR330W, strain CHS5, stronger effect = lower value 0.991 | S. cerevisiae deletion strains, locus YLR371W, strain rom2, stronger effect = lower value 0.969 | S. cerevisiae deletion strains, locus YLR384C, strain iki3, stronger effect = lower value 0.951 | S. cerevisiae deletion strains, locus YML016C, strain PPZ1, stronger effect = lower value 0.961 | S. cerevisiae deletion strains, locus YML032C, strain rad52, stronger effect = lower value 1.04 | S. cerevisiae deletion strains, locus YML120C, strain ndi1, stronger effect = lower value 0.98 | S. cerevisiae deletion strains, locus YML124C, strain tub3, stronger effect = lower value 1.03 | S. cerevisiae deletion strains, locus YMR078C, strain ctf18, stronger effect = lower value 1.03 | S. cerevisiae deletion strains, locus YMR125W, strain sto1, stronger effect = lower value 1.02 | S. cerevisiae deletion strains, locus YMR129W, stronger effect = lower value 0.955 | S. cerevisiae deletion strains, locus YMR205C, strain PFK2, stronger effect = lower value 0.929 | S. cerevisiae deletion strains, locus YMR223W, strain ubp8, stronger effect = lower value 0.928 | S. cerevisiae deletion strains, locus YMR231W, strain pep5, stronger effect = lower value 0.953 | S. cerevisiae deletion strains, locus YMR263W, strain SAP30, stronger effect = lower value 0.906 | S. cerevisiae deletion strains, locus YMR307W, strain GAS1, stronger effect = lower value 0.683 and 1 | S. cerevisiae deletion strains, locus YNL067W, strain RPL9B, stronger effect = lower value 0.913 | S. cerevisiae deletion strains, locus YNL128W, strain TEP1, stronger effect = lower value 0.964 and 0.995 | S. cerevisiae deletion strains, locus YNL153C, strain GIM3, stronger effect = lower value 0.875 and 0.922 | S. cerevisiae deletion strains, locus YNL175C, strain NOP13, stronger effect = lower value 1.01 | S. cerevisiae deletion strains, locus YNL183C, strain NPR1, stronger effect = lower value 0.928 | S. cerevisiae deletion strains, locus YNL197C, strain WHI3, stronger effect = lower value 1.01 | S. cerevisiae deletion strains, locus YNL224C, strain SQS1, stronger effect = lower value 1.02 | S. cerevisiae deletion strains, locus YNL248C, strain rpa49, stronger effect = lower value 0.948 | S. cerevisiae deletion strains, locus YNL250W, strain rad50, stronger effect = lower value 1.02 | S. cerevisiae deletion strains, locus YNL271C, strain bni1, stronger effect = lower value 1.02 | S. cerevisiae deletion strains, locus YNL298W, strain CLA4, stronger effect = lower value 1.01 | S. cerevisiae deletion strains, locus YNL307C, strain MCK1, stronger effect = lower value 0.948 | S. cerevisiae deletion strains, locus YNL322C, strain KRE1 (second series), stronger effect = lower value 0.941 | S. cerevisiae deletion strains, locus YNL322C, strain KRE1, stronger effect = lower value 0.929 | S. cerevisiae deletion strains, locus YNR049C, strain mso1, stronger effect = lower value 0.967 | S. cerevisiae deletion strains, locus YNR052C, strain pop2, stronger effect = lower value 1 | S. cerevisiae deletion strains, locus YOL006C, strain TOP1, stronger effect = lower value 0.616 | S. cerevisiae deletion strains, locus YOL012C, strain htz1 0.39 | S. cerevisiae deletion strains, locus YOL147C, strain pex11, stronger effect = lower value 1.03 | S. cerevisiae deletion strains, locus YOR001W, strain rrp6, stronger effect = lower value 0.925 | S. cerevisiae deletion strains, locus YOR061W, strain CKA2, stronger effect = lower value 0.939 | S. cerevisiae deletion strains, locus YOR069W, strain VPS5, stronger effect = lower value 0.974 | S. cerevisiae deletion strains, locus YOR080W, strain dia2, stronger effect = lower value 0.925 | S. cerevisiae deletion strains, locus YOR083W, strain WHI5 (second series), stronger effect = lower value 0.994 | S. cerevisiae deletion strains, locus YOR136W, strain idh2, stronger effect = lower value 1.01 | S. cerevisiae deletion strains, locus YOR144C, strain elg1, stronger effect = lower value 1.03 | S. cerevisiae deletion strains, locus YOR184W, strain ser1, stronger effect = lower value 0.92 | S. cerevisiae deletion strains, locus YOR231W, strain MKK1, stronger effect = lower value 0.991 | S. cerevisiae deletion strains, locus YOR265W, strain rbl2, stronger effect = lower value 0.963 | S. cerevisiae deletion strains, locus YOR290C, strain snf2, stronger effect = lower value 0.888 | S. cerevisiae deletion strains, locus YOR316C, strain cot1, stronger effect = lower value 1.04 | S. cerevisiae deletion strains, locus YPL055C, strain LGE1, stronger effect = lower value 0.86 and 1 | S. cerevisiae deletion strains, locus YPL078C, strain atp4, stronger effect = lower value 0.927 | S. cerevisiae deletion strains, locus YPL240C, strain hsp82, stronger effect = lower value 0.936 | S. cerevisiae deletion strains, locus YPL241C, strain CIN2, stronger effect = lower value 0.987 | S. cerevisiae deletion strains, locus YPL256C, strain CLN2, stronger effect = lower value 0.982 | S. cerevisiae deletion strains, locus YPR119W, strain clb2, stronger effect = lower value 1.05 | S. cerevisiae deletion strains, locus YPR141C, strain kar3, stronger effect = lower value 1.01 | S. cerevisiae deletion strains, locus YPR163C, strain tif3, stronger effect = lower value 1.03 | S. cerevisiae deletion strains, locus YPR167C, strain met16, stronger effect = lower value 1.02 | S. cerevisiae deletion strains, strain wtn01, stronger effect = lower value 0.931 | S. cerevisiae strains, strain wild type, stronger effect = lower value 0.912
